Laboratory results from PubChem BioAssay (NCI).
Compounds without any hit were thinned out: in the full panel of roughly 79,000, 15% have a hit. A number with no mark means an inactive call. Active and inactive are the calls of the source. No stated cut-off is given here; in the data, active means growth inhibition above about 70%; inactive means the rest.

Assay: NCI Yeast Anticancer Drug Screen. Data for the wt2 strain (AID 169);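 further: 0% = growth of vehicle-treated yeast cultures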
Conditions: S. cerevisiae wt2 strain growth inhibition, stronger effect = higher value
Description: Growth inhibition of yeast strains with defined genetic alterations is measured as a screen for potential anti-cancer activity. Selected strains with alterations in DNA damage repair or cell cycle control were exposed to compounds and growth inhibition was measured relative to vehicle treated controls. The strain used in this assay is wt2

CC(C)(Br)C(=O)/C=C/c1ccccc1
growth inhibition (at 1.2 µM): 0%
growth inhibition (at 3.7 µM): 3%
growth inhibition (at 11.0 µM): 6%
growth inhibition (at 33.0 µM): 10%
growth inhibition (at 100.0 µM): 18%

CCO/C=C1\SC(=S)N(c2ccc(OCC)cc2)C1=O
growth inhibition (at 1.2 µM): -28%
growth inhibition (at 3.7 µM): -38%
growth inhibition (at 11.0 µM): -59%
growth inhibition (at 33.0 µM): -38%
growth inhibition (at 100.0 µM): 27%

CCOC(=O)CC1(C)/C(=N\Nc2ccc([N+](=O)[O-])cc2[N+](=O)[O-])CCC2C1CCC1(C)C(C(C)CCCC(C)C)CCC21 (stereo not given)
growth inhibition (at 1.2 µM): 0%
growth inhibition (at 3.7 µM): 1%
growth inhibition (at 11.0 µM): 0%
growth inhibition (at 33.0 µM): -1%
growth inhibition (at 100.0 µM): -1%

Cc1ccc(NC(Nc2ccc(C)cc2C)=C(C(Cl)=C(Cl)Cl)[N+](=O)[O-])c(C)c1
growth inhibition (at 1.2 µM): 2%
growth inhibition (at 3.7 µM): 4%
growth inhibition (at 11.0 µM): 47%
growth inhibition (at 33.0 µM): 99% (active)
growth inhibition (at 100.0 µM): 94% (active)

COC(=O)C1CCCCC1C(=O)Nc1ccccc1 (stereo not given)
growth inhibition (at 1.2 µM): -2%
growth inhibition (at 3.7 µM): -1%
growth inhibition (at 11.0 µM): -2%
growth inhibition (at 33.0 µM): -4%
growth inhibition (at 100.0 µM): -1%

c1ccc2c(c1)N=C1CCCC3CCCC123 (stereo not given)
growth inhibition (at 1.2 µM): 1%
growth inhibition (at 3.7 µM): 2%
growth inhibition (at 11.0 µM): 3%
growth inhibition (at 33.0 µM): -1%
growth inhibition (at 100.0 µM): 98% (active)

C/C(=N\Sc1ccccc1)c1ccccc1O
growth inhibition (at 1.2 µM): 1%
growth inhibition (at 3.7 µM): 2%
growth inhibition (at 11.0 µM): 1%
growth inhibition (at 33.0 µM): 0%
growth inhibition (at 100.0 µM): 62%

O=C(c1ccccc1)[C@H]1Nc2ccc(Cl)cc2[C@H]2OCCC[C@@H]12
growth inhibition (at 1.2 µM): -15%
growth inhibition (at 3.7 µM): -15%
growth inhibition (at 11.0 µM): -16%
growth inhibition (at 33.0 µM): 17%
growth inhibition (at 100.0 µM): 81% (active)
